This experiment deals with furin, P09958. The experiment in a line: furin cleavage Z-score vs untreated control; higher = more cleavage, active = 3.5 or more, inactive = 1 or less, 8 variable residues between constant flanks. In short, it runs like this:
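The cleavage Z-score is the log read count relative to furin-free reactions, lowess-adjusted and scaled by median absolute deviation. Counts came from sequencing DNA released from bead-bound 8-mer peptide–cDNA fusions after digestion with purified furin for 7.5, 15 or 30 min.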

This is one part of the list. The hit rate among all sequences tested is not known here.
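Further: purified furin at 1:10 enzyme:substrate in 50 mM HEPES pH 7.5.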

Sequence of furin, P09958 (P09958 whole entry, the tested form may be a part): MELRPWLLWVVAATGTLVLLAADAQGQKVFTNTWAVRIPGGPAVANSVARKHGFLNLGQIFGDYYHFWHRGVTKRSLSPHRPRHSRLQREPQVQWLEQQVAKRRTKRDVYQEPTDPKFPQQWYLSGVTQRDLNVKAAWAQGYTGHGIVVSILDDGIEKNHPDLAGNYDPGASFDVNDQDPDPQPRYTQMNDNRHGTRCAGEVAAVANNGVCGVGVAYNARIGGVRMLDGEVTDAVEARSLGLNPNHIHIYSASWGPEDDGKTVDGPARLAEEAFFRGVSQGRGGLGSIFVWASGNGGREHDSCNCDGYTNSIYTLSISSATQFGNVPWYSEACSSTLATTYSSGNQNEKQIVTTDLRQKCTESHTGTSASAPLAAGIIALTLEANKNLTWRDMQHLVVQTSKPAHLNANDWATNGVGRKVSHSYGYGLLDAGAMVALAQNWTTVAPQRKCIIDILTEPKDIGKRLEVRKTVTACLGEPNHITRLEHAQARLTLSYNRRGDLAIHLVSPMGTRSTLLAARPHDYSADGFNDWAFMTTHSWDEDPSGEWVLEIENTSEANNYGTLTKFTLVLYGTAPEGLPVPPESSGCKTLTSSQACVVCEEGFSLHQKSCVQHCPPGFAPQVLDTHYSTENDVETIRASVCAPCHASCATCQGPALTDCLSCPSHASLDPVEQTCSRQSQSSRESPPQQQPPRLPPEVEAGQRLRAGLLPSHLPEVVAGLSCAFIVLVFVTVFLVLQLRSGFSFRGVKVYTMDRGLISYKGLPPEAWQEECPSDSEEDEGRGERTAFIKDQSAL

B1: HC932 (peptide)
chain: CAMNTPGLPVAGNASASA
B1: the “furin cleavage Z-score” value was 0.685 (inactive) (7.5 min), 0.0364 (inactive) (15 min) and -1.85 (inactive) (30 min).

B2: HC2256 (peptide)
chain: CAEVVTSTWGAGNASASA
Take B2: the “furin cleavage Z-score” value is, setting by setting: (7.5 min) 0.945 (inactive); (15 min) 1.37; (30 min) -1.03 (inactive).

B3: HC1702 (peptide)
chain: CAMQECSQHLAGNASASA
Turning to B3, the “furin cleavage Z-score” value was 0.311 (inactive) (7.5 min), 0.512 (inactive) (15 min) and -0.705 (inactive) (30 min).

B4: HC1379 (peptide)
chain: CAEEQKLPINAGNASASA
As to B4, the “furin cleavage Z-score” value reads like this: (7.5 min) 0.861 (inactive); (15 min) -1.11 (inactive); (30 min) -0.462 (inactive).

B5: HC2317 (peptide)
chain: CASVPCHRPSAGNASASA
Take B5: the “furin cleavage Z-score” value was 0.746 (inactive) (7.5 min), 0.823 (inactive) (15 min) and 0.912 (inactive) (30 min).

B6: FS-963 (peptide)
chain: CASRKRAPRSAGNASASA
B6: the “furin cleavage Z-score” value is, setting by setting: (7.5 min) 10.6 (active); (15 min) 8.82 (active); (30 min) 9.02 (active).

B7: FS-63 (peptide)
chain: CANATRAPRSAGNASASA
Regarding B7, the “furin cleavage Z-score” value runs as follows: (7.5 min) 8.66 (active); (15 min) 8.42 (active); (30 min) 6.36 (active).

B8: FS-442 (peptide)
chain: CAIPVRAPRSAGNASASA
B8: the “furin cleavage Z-score” value by setting is: (7.5 min) 5.71 (active); (15 min) 3.56 (active); (30 min) 4.32 (active).

B9: FS-487 (peptide)
chain: CAREFRAHRSAGNASASA
Regarding B9, the “furin cleavage Z-score” value is, setting by setting: (7.5 min) 1.52; (15 min) 0.689 (inactive); (30 min) 1.39.

B10: FS-524 (peptide)
chain: CAEFERAPRSAGNASASA
On to B10, for which the “furin cleavage Z-score” value (7.5 min) is 0.193 (inactive), the “furin cleavage Z-score” value (15 min) was 0.266 (inactive) and the “furin cleavage Z-score” value (30 min) is 0.907 (inactive).

B11: HC1905 (peptide)
chain: CATTPCSGLWAGNASASA
Turning to B11, the “furin cleavage Z-score” value runs as follows: (7.5 min) 0.96 (inactive); (15 min) 1.01; (30 min) -0.0137 (inactive).

B12: HC989 (peptide)
chain: CATSTWVLVGAGNASASA
B12: the “furin cleavage Z-score” value is -2.25 (inactive) (7.5 min), -0.362 (inactive) (15 min) and -1.37 (inactive) (30 min).

B13: HC1353 (peptide)
chain: CAYSSMPPLEAGNASASA
As for B13, the “furin cleavage Z-score” value (7.5 min) was 0.446 (inactive), the “furin cleavage Z-score” value (15 min) stood at 1.62 and the “furin cleavage Z-score” value (30 min) was found to be 1.96.

B14: HC2133 (peptide)
chain: CAERVVCCSMAGNASASA
Consider B14, for which the “furin cleavage Z-score” value is -0.391 (inactive) (7.5 min), 0.896 (inactive) (15 min) and 0.654 (inactive) (30 min).

B15: FS-386 (peptide)
chain: CAVGERFRRDAGNASASA
For B15, the “furin cleavage Z-score” value was 11.7 (active) (7.5 min), 13 (active) (15 min) and 8.87 (active) (30 min).

B16: FS-24 (peptide)
chain: CAERAPERRDAGNASASA
With B16, the “furin cleavage Z-score” value runs as follows: (7.5 min) -2.22 (inactive); (15 min) -0.00906 (inactive); (30 min) -1.69 (inactive).

B17: FS-3247 (peptide)
chain: CARFPRGVSRAGNASASA
With B17, the “furin cleavage Z-score” value reads like this: (7.5 min) -0.934 (inactive); (15 min) -0.454 (inactive); (30 min) -0.752 (inactive).

B18: FS-2788 (peptide)
chain: CARRRRGFRQAGNASASA
With B18, the “furin cleavage Z-score” value is 2.04 (7.5 min), 3.6 (active) (15 min) and 4.63 (active) (30 min).

B19: FS-2925 (peptide)
chain: CARFPRFVNVAGNASASA
For the sequence B19, the “furin cleavage Z-score” value reads like this: (7.5 min) 3.2; (15 min) 3.36; (30 min) 7.1 (active).

B20: FS-3041 (peptide)
chain: CARQPRPAGVAGNASASA
In the case of B20, the “furin cleavage Z-score” value is -0.899 (inactive) (7.5 min), -0.574 (inactive) (15 min) and -0.629 (inactive) (30 min).

B21: FS-1226 (peptide)
chain: CALGARERRDAGNASASA
As to B21, the “furin cleavage Z-score” value (7.5 min) is 13.9 (active), the “furin cleavage Z-score” value (15 min) was 15.5 (active) and the “furin cleavage Z-score” value (30 min) is 11.8 (active).

B22: HC935 (peptide)
chain: CAPVCQDHLEAGNASASA
As to B22, the “furin cleavage Z-score” value (7.5 min) was -0.428 (inactive), the “furin cleavage Z-score” value (15 min) is -0.153 (inactive) and the “furin cleavage Z-score” value (30 min) is -0.41 (inactive).

B23: HC285 (peptide)
chain: CARDGKLPATAGNASASA
As to B23, the “furin cleavage Z-score” value by setting is: (7.5 min) 1.05; (15 min) 2.03; (30 min) 0.856 (inactive).

B24: HC64 (peptide)
chain: CATTPCLGSWAGNASASA
With B24, the “furin cleavage Z-score” value reads like this: (7.5 min) 0.626 (inactive); (15 min) 0.544 (inactive); (30 min) 0.646 (inactive).

B25: HC1087 (peptide)
chain: CAAGYGAGVAAGNASASA
B25: the “furin cleavage Z-score” value is 1.51 (7.5 min), -1.39 (inactive) (15 min) and -0.133 (inactive) (30 min).

B26: FS-92 (peptide)
chain: CASMPRERRDAGNASASA
Take B26: the “furin cleavage Z-score” value was 10.3 (active) (7.5 min), 12.9 (active) (15 min) and 9.32 (active) (30 min).

B27: FS-2789 (peptide)
chain: CARRRRGLECAGNASASA
B27: the “furin cleavage Z-score” value (7.5 min) was 6.18 (active), the “furin cleavage Z-score” value (15 min) is 4.95 (active) and the “furin cleavage Z-score” value (30 min) was 7.29 (active).

B28: FS-1922 (peptide)
chain: CARRRRERDDAGNASASA
On to B28, for which the “furin cleavage Z-score” value is, setting by setting: (7.5 min) 7.16 (active); (15 min) 10.1 (active); (30 min) 7.38 (active).

B29: FS-1268 (peptide)
chain: CARRRRERRDAGNASASA
Consider B29, for which the “furin cleavage Z-score” value (7.5 min) was 14.1 (active), the “furin cleavage Z-score” value (15 min) is 12.4 (active) and the “furin cleavage Z-score” value (30 min) was 10.4 (active).

B30: FS-2081 (peptide)
chain: CARRRRSGADAGNASASA
For B30, the “furin cleavage Z-score” value is 1.69 (7.5 min), 0.662 (inactive) (15 min) and 0.709 (inactive) (30 min).

B31: HC745 (peptide)
chain: CALLCPAGHAAGNASASA
Turning to B31, the “furin cleavage Z-score” value runs as follows: (7.5 min) 0.399 (inactive); (15 min) 0.942 (inactive); (30 min) -0.0279 (inactive).

B32: HC1019 (peptide)
chain: CAYIEQGMMLAGNASASA
For B32, the “furin cleavage Z-score” value by setting is: (7.5 min) -1.18 (inactive); (15 min) -0.261 (inactive); (30 min) -0.872 (inactive).

B33: HC1898 (peptide)
chain: CATTPCSTSWAGNASASA
For the sequence B33, the “furin cleavage Z-score” value was 0.261 (inactive) (7.5 min), 0.66 (inactive) (15 min) and -0.516 (inactive) (30 min).

B34: HC2030 (peptide)
chain: CAVVVCSMSYAGNASASA
With B34, the “furin cleavage Z-score” value by setting is: (7.5 min) 0.0385 (inactive); (15 min) -1.4 (inactive); (30 min) 0.392 (inactive).

B35: HC29 (peptide)
chain: CAMEECHQHLAGNASASA
For B35, the “furin cleavage Z-score” value runs as follows: (7.5 min) 0.383 (inactive); (15 min) 1.55; (30 min) 2.41.

B36: HC1213 (peptide)
chain: CAMTTDNLKCAGNASASA
On to B36, for which the “furin cleavage Z-score” value (7.5 min) is -0.575 (inactive), the “furin cleavage Z-score” value (15 min) is -0.0624 (inactive) and the “furin cleavage Z-score” value (30 min) was 0.0584 (inactive).

B37: FS-2596 (peptide)
chain: CARRRRAVPVAGNASASA
Take B37: the “furin cleavage Z-score” value by setting is: (7.5 min) 0.0891 (inactive); (15 min) 0.235 (inactive); (30 min) 1.42.

B38: FS-1317 (peptide)
chain: CADWLRQRRTAGNASASA
As for B38, the “furin cleavage Z-score” value (7.5 min) is -0.575 (inactive), the “furin cleavage Z-score” value (15 min) was 1.58 and the “furin cleavage Z-score” value (30 min) came out at 1.74.

B39: FS-584 (peptide)
chain: CACSHRERRDAGNASASA
For the sequence B39, the “furin cleavage Z-score” value by setting is: (7.5 min) 6.92 (active); (15 min) 7.04 (active); (30 min) 8.38 (active).

B40: FS-1784 (peptide)
chain: CARRRRFPFVAGNASASA
For the sequence B40, the “furin cleavage Z-score” value (7.5 min) was 0.483 (inactive), the “furin cleavage Z-score” value (15 min) is 0.473 (inactive) and the “furin cleavage Z-score” value (30 min) was 1.3.

B41: FS-95 (peptide)
chain: CASVDRWRRTAGNASASA
B41: the “furin cleavage Z-score” value runs as follows: (7.5 min) 3.08; (15 min) 4.75 (active); (30 min) 4.05 (active).

B42: FS-2786 (peptide)
chain: CARRRRFVPVAGNASASA
Turning to B42, the “furin cleavage Z-score” value reads like this: (7.5 min) 2.12; (15 min) 4.63 (active); (30 min) 5.2 (active).

B43: FS-375 (peptide)
chain: CARRRRERRTAGNASASA
On to B43, for which the “furin cleavage Z-score” value was 10.4 (active) (7.5 min), 11 (active) (15 min) and 9 (active) (30 min).

B44: HC724 (peptide)
chain: CASSDLYLVTAGNASASA
As to B44, the “furin cleavage Z-score” value is -0.584 (inactive) (7.5 min), -0.169 (inactive) (15 min) and -0.884 (inactive) (30 min).

The values above are taken from the supplement of paper PMC3545927.
